From PubChem BioAssay (Tox21)
“And” between values parts separate entries of the source, which are not always exact repeats. Equal entries are not always repeated. Results filed as inconclusive are left out. A number with no mark means an inactive call. The source made the active and inactive calls. Unless noted, the call rests on the fitted dose curve; in most records, active means well fitted cell-killing curve with a large enough effect in the repeat runs; inconclusive means weak or mixed curves, or effect the other way; inactive means no such curve, though single readings can be large or run the other way.

Biological target: Vitamin D3 receptor (Homo sapiens) (UniProt P11473)
Test: qHTS assay to identify small molecule agonists of the vitamin D receptor (VDR) signaling pathway (AID 743222; calls by dose curve)
Conditions: HEK293T VDR-UAS-bla, beta-lactamase FRET ratio, 16 h; series mostly up to 63.5 µM; activation: at the top concentration
Procedure, shortened: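 Quantitative HTS agonist-mode screen: compounds in DMSO were pin-transferred onto VDR-bla cells and incubated 16 h at 37C, 5% CO2. Reporter activity was detected with LiveBLAzer B/G FRET substrate after 2 h at room temperature.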
On the % scale 0 is the no-effect control and ±100 the full control effect.

Sequence of Vitamin D3 receptor (Homo sapiens) (P11473 whole entry, looked up): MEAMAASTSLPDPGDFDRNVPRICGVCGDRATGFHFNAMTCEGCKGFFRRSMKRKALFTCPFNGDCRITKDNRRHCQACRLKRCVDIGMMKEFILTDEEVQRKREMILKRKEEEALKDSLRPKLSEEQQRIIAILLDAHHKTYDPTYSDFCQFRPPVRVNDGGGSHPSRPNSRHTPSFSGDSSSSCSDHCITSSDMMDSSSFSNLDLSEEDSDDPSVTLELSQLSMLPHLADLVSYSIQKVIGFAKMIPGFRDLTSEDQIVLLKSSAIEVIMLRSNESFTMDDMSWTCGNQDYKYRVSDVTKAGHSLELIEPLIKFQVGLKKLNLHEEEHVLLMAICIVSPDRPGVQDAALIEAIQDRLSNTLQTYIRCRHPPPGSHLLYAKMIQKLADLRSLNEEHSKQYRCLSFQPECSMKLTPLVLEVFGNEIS

Row | SMILES | activation
1 | CCCCCCCCCCCCCCCC(=O)OC[C@H](O)[C@H]1OC(=O)C(O)=C1O | 0.103%
2 | O=[N+]([O-])c1ccccc1Nc1ccccc1 | -8.05%
3 | CN(C)c1ccc(SC#N)cc1 | -6.68%
4 | CCCC1O[C@@H]2C[C@H]3[C@@H]4CCC5=CC(=O)C=C[C@]5(C)[C@H]4[C@@H](O)C[C@]3(C)[C@]2(C(=O)CO)O1 (some centres undefined) | 4.74%
5 | CCCCCCCCCCC=O | 7.47% [at 81.1 µM]
6 | C1CCCC1 | 2.06%
7 | Oc1ccc(Cl)cc1Sc1cc(Cl)ccc1O | -18.4%
8 | CCCCCOC(=O)CCCC | -0.97%
9 | CCOC(=O)c1nc(C(Cl)(Cl)Cl)n(-c2ccc(Cl)cc2Cl)n1 | 6.11%
10 | Clc1ccc2nsnc2c1NC1=NCCN1 | 0.473%
11 | C[C@@H]1C[C@H]2[C@@H]3CCC4=CC(=O)C=C[C@]4(C)[C@@]3(Cl)[C@@H](O)C[C@]2(C)[C@@]1(OC(=O)c1ccco1)C(=O)CCl | -19.5%
12 | CC(=O)OCC(C)OC(C)=O (centres undefined) | 4.75%
13 | Cc1cccc(S(=O)(=O)O)c1C | 0.77%
14 | COc1c(C)c2c(c(O)c1C/C=C(\C)CCC(=O)O)C(=O)OC2 | -0.783%
15 | CSc1ccc(C(=O)c2[nH]c(=O)[nH]c2C)cc1 | 1.7%
16 | ON=C1CCCC1 | -7.16% [at 81.1 µM]
17 | Cc1ccc(O)c(C(C)(C)C)c1 | 1.98%
18 | O=C1c2ccccc2Cc2ccccc21 | 2.06% [at 81.1 µM]
19 | C[C@H]1[C@H]2CC[C@H]3[C@@H]4CC=C5C[C@@H](N(C)C)CC[C@]5(C)[C@H]4CC[C@]23CN1C | 8.3%
20 | O=C(OCC1CO1)C1CCCCC1C(=O)OCC1CO1 (centres undefined) | -11.4%

Biological target: Vitamin D3 receptor (Homo sapiens) (UniProt P11473)
Test: qHTS assay to identify small molecule antagonists of the vitamin D receptor (VDR) signaling pathway (AID 743223; active means well fitted inhibition curve with a large enough effect in the signal ratio in the repeat runs, not every such curve was filed as active; the % refers to the signal ratio; further: potency means the concentration at half of the fitted maximal effect)
Conditions: VDR-UAS-bla HEK293T, beta-lactamase FRET ratio, 16 h; series mostly up to 61 µM; activity change, negative = inhibition: at the top concentration
Procedure, shortened: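 Cells carrying a VDR-driven beta-lactamase reporter (VDR-bla) were co-treated with compound and 3 nM final 1alpha,25-dihydroxyvitamin D3 for 16 h at 37C; reporter activity was measured as FRET substrate fluorescence after 2 h at room temperature.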

Row | SMILES | activity change, negative = inhibition [%] | Potency
21 | Cc1c(C)c2c(c(C)c1O)CCC(C)(COc1ccc(CC3SC(=O)NC3=O)cc1)O2 (centres undefined) | -1.76 | 
22 | O=[N+]([O-])c1ccccc1Nc1ccccc1 | 25.1 | 
23 | C1CCCC1 | 0.335 | 
24 | Oc1ccc(Cl)cc1Sc1cc(Cl)ccc1O | -8.88 | 
25 | C=C(C)C(=O)OCC[N+](C)(C)C | 5.21 | 
26 | CCCCCOC(=O)CCCC | 0.987 | 
27 | Clc1ccc2nsnc2c1NC1=NCCN1 | -7.99 | 
28 | O=C1CCCCCN1SSN1CCCCCC1=O | 9.47 | 
29 | CSc1ccc(C(=O)c2[nH]c(=O)[nH]c2C)cc1 | -0.623 | 
30 | Cc1ccc(O)c(C(C)(C)C)c1 |  | 13.8 µM (active)

Tested on: not listed separately
Test: qHTS assay to identify small molecule agonists of the vitamin D receptor (VDR) signaling pathway - cell viability counter screen (AID 743224); further: nearly all actives have a fitted effect of over 50% in size; further: potency means the concentration at half of the fitted maximal effect
Conditions: VDR-bla HEK293T viability, CellTiter-Glo luminescence, 16 h; series mostly up to 62.6 µM; activity change, negative = cytotoxicity: at the top concentration
Procedure, shortened: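 Viability is measured in the same wells as the VDR-bla reporter assay: after 16 h compound treatment and 2 h substrate loading, CellTiter-Glo is added and luminescence read 30 min later.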

Row | SMILES | activity change, negative = cytotoxicity | Potency
31 | COc1cc(/C=C/C(=O)O[C@H]2CC[C@]34C[C@]35CC[C@]3(C)[C@@H]([C@H](C)CCC=C(C)C)CC[C@@]3(C)[C@@H]5CC[C@H]4C2(C)C)ccc1O | 16.4% | 
32 | CCCCCCCCCCCCCCCC(=O)OC[C@H](O)[C@H]1OC(=O)C(O)=C1O |  | 34.7 µM (active)
33 | Cc1c(C)c2c(c(C)c1O)CCC(C)(COc1ccc(CC3SC(=O)NC3=O)cc1)O2 (centres undefined) | 13.2% | 
34 | COC(=O)C1=C(C)NC(C)=C(C(=O)OCC(C)C)C1c1ccccc1[N+](=O)[O-] (centres undefined) |  | 27.5 µM (active)
35 | O=[N+]([O-])c1ccccc1Nc1ccccc1 | -3.99% | 
36 | CN(C)c1ccc(SC#N)cc1 | -14.5% | 
37 | CCCC1O[C@@H]2C[C@H]3[C@@H]4CCC5=CC(=O)C=C[C@]5(C)[C@H]4[C@@H](O)C[C@]3(C)[C@]2(C(=O)CO)O1 (some centres undefined) |  | inactive
38 | CCCCCCCCCCC=O | -0.142% [at 81.1 µM] | 
39 | C1CCCC1 | -1.4% | 
40 | CC(C)CCCCCCCCCCCCCCC(=O)O | 5.68% | 
41 | Oc1ccc(Cl)cc1Sc1cc(Cl)ccc1O |  | 21.8 µM (active) and 23.7 µM (active)
42 | CC1=NC(C)OC1C (centres undefined) | -0.688% | 
43 | C=C(C)C(=O)OCC[N+](C)(C)C | 2.63% | 
44 | CCCCCOC(=O)CCCC | -7.98% | 
45 | CCC(C)(C)C1CCCCC1OC(C)=O (centres undefined) |  | 38.9 µM (active)
46 | Clc1ccc2nsnc2c1NC1=NCCN1 | -1.7% | 
47 | CC(=O)OCC(C)OC(C)=O (centres undefined) | 4.4% | 
48 | CCCCCCCCS(=O)C(C)Cc1ccc2c(c1)OCO2 (centres undefined) |  | 50 µM (active)
49 | Cc1cccc(S(=O)(=O)O)c1C | -1.45% | 
50 | COc1c(C)c2c(c(O)c1C/C=C(\C)CCC(=O)O)C(=O)OC2 | -18% | 
51 | CSc1ccc(C(=O)c2[nH]c(=O)[nH]c2C)cc1 | -0.0641% | 
52 | CCN(C(=O)N(CC)c1ccccc1)c1ccccc1 | -22.3% | 
53 | On1ccccc1=S |  | 0.61 µM (active)
54 | Cc1ccc(O)c(C(C)(C)C)c1 |  | 19.5 µM (active)
55 | O=C1c2ccccc2Cc2ccccc21 | 10.8% [at 81.1 µM] | 
56 | C[C@H]1[C@H]2CC[C@H]3[C@@H]4CC=C5C[C@@H](N(C)C)CC[C@]5(C)[C@H]4CC[C@]23CN1C | -7.94% | 
57 | CCN1/C(=C/C=C/c2sc3ccccc3[n+]2CC)Sc2ccccc21 |  | 4.61 µM (active)
58 | O=C(OCC1CO1)C1CCCCC1C(=O)OCC1CO1 (centres undefined) | 9.21% | 
59 | Fc1ccc(C(c2ccc(F)cc2)N2CCN(C/C=C/c3ccccc3)CC2)cc1 |  | 29.8 µM (active)
